Data reported in PubChem BioAssay.
Measured potencies and affinities stand elsewhere. Records with an inconclusive call do not appear.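 How the source made its calls: active means falling signal with fitted half-maximal potency no higher than twice the top valid tested dose; inconclusive means poor fit quality, or flat fit spanning -70% to -30%; inactive means potency over limit, rising signal, or flat fit inside 30%.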

Assay: Cryptococcus neoformans growth inhibition, dose response, Alamar Blue, cherry-picks (AID 686998)
Details: 24 h; series mostly up to 35 µM; activity change, negative = inhibition: at the top concentration

Activity change, negative = inhibition, inactive:
C[C@@H]1CN([C@@H](C)CO)S(=O)(=O)c2ccc(C#Cc3ccccn3)cc2O[C@H]1CN(C)Cc1ccccc1 -31%, CCOc1ccc(C(=O)NC(=S)Nc2ccccc2N2CCC(C)CC2)cc1[N+](=O)[O-] -17.5%, C[C@@H]1CN([C@H](C)CO)C(=O)c2cc(NS(=O)(=O)c3ccc(Cl)cc3)ccc2O[C@H]1CN(C)S(=O)(=O)c1ccc(F)cc1 20.1%, C[C@H]1CN([C@@H](C)CO)C(=O)Cc2cc(NC(=O)CCCCCC(=O)Nc3ccccc3N)ccc2O[C@H]1CN(C)Cc1ccc2c(c1)OCO2 24.5%, COc1ccccc1CN1CC[C@H]2[C@H](CO)Nc3ccc(C#Cc4ccccc4)cc3[C@H]21 -20.2%, Cc1ccc(NC(=O)C2(C)CCN2C(=O)CC2CCCC2)cc1 (centres undefined) 1.42% [at 50 µM], O=C(Nc1ccccc1)N[C@@H]1CC[C@@H](CCNC(=O)c2ccccc2F)O[C@H]1CO -34.2%, CCC(=O)Nc1ccc2c(c1)C(=O)N(C)C[C@@H](OC)[C@H](C)CN[C@@H](C)CO2 -16.2%, COc1ccccc1C(=O)Nc1ccc2c(c1)OC[C@H](C)N(C(C)=O)C[C@H](C)[C@H](OC)CN(C)C2=O -3.48%, CC(C)(C)NC(=O)CSc1ncnc2c1cnn2-c1ccccc1 1.28%, CC(C)NC(=O)Nc1ccc2c(c1)C(=O)N([C@@H](C)CO)C[C@@H](C)[C@@H](CN(C)S(=O)(=O)c1ccc(Cl)cc1)OCCCC[C@@H](C)O2 -25.7%, C/C=C/c1ccc([C@@H]2[C@@H](CO)N3CCCCN(C(=O)Nc4ccc(OC)cc4)C[C@H]23)cc1 51.5%, C[C@@H]1CCCCO[C@@H](CN(C)Cc2ccc3c(c2)OCO3)[C@@H](C)CN([C@H](C)CO)C(=O)c2cc(NS(=O)(=O)c3ccc(F)cc3)ccc2O1 15.5%, CCCN1CCCC[C@H]1C(=O)Nc1c(C)cccc1C -22.5%, C[C@@H]1CN([C@@H](C)CO)S(=O)(=O)c2ccc(-c3ccccc3)cc2O[C@H]1CN(C)C(=O)C1CCCCC1 -32.2%, O=C([C@H]1[C@H](CO)[C@H]2Cn3c(cccc3=O)[C@H]2N1CCC(F)(F)F)N1CCCCC1 31.3%, CO[C@H]1CN(C)C(=O)c2cc(NS(=O)(=O)CC(F)(F)F)ccc2OC[C@@H](C)N(Cc2cccnc2)C[C@@H]1C 25.5%, C[C@@H]1CN([C@H](C)CO)C(=O)c2cc(C#CC(C)(C)O)cnc2O[C@@H]1CN(C)Cc1cncnc1 -4.92%, CC=Cc1ccc2n(c1=O)C[C@H]1[C@H](CO)[C@@H](C(=O)N3CCc4ccccc4C3)N(C(=O)C3CC3)[C@@H]21 (mixture of isomers) -27.4%, C[C@H]1CN([C@@H](C)CO)C(=O)c2cc(NC(=O)Nc3cccc4ccccc34)ccc2O[C@@H]1CN(C)C(=O)Nc1ccc(C(F)(F)F)cc1 52.2%, C[C@@H]1CN([C@@H](C)CO)C(=O)c2c(c3ccccc3n2C)-c2ccccc2CO[C@@H]1CN(C)S(=O)(=O)c1ccc(Cl)cc1 34.2%, CCC(C(=O)Nc1c(C)cc(C)cc1C)N1CCCCCC1 (centres undefined) -29.6%, C[C@@H]1CCCCO[C@@H](CN(C)Cc2ccc(C(F)(F)F)cc2)[C@@H](C)CN([C@@H](C)CO)C(=O)c2cc(NS(=O)(=O)c3cn(C)cn3)ccc2O1 -28.5% [at 30 µM], COc1ccccc1C(=O)Nc1ccc2c(c1)C(=O)N(C)C[C@@H](OC)[C@H](C)CN(C)[C@@H](C)CO2 28.1%, C[C@H](CO)N1C[C@H](C)[C@H](CN(C)Cc2cccc(C(F)(F)F)c2)OCc2cnnn2CCCC1=O -19.1%, Cc1ccccc1CN(C)C[C@H]1OCc2cn(nn2)CCCC(=O)N([C@@H](C)CO)C[C@H]1C 22%, C[C@H](CO)N1C[C@H](C)[C@H](CN(C)Cc2cccnc2)Oc2ncc(C#CC3(O)CCCC3)cc2C1=O -14.1%, Cc1cccc(N2CCN(C(=O)C3CCC(=O)N3C(C)C)CC2C)c1 (centres undefined) -23.6% [at 50 µM], C[C@@H]1CN([C@@H](C)CO)C(=O)c2cc(N(C)C)ccc2O[C@@H]1CN(C)C(=O)Nc1ccc(C(F)(F)F)cc1 12.9%, COCCNC(=O)C[C@H]1C=C[C@@H](NS(=O)(=O)c2ccc(C)cc2)[C@H](CO)O1 26%, Cc1cccc(C)c1NC(=O)C(C)N1CCCC1 (centres undefined) 10.8%, O=C(C1CCOCC1)N1CC[C@@H]2[C@H]1c1cc(Br)ccc1N[C@@H]2CO -15.3%, C[C@H](CO)N1C[C@H](C)[C@H](CN(C)Cc2ccccc2)Oc2cc(C#Cc3ccccn3)ccc2S1(=O)=O 29.1%, CCCC#Cc1cnc2c(c1)C(=O)N([C@@H](C)CO)C[C@H](C)[C@H](CN(C)C(=O)Nc1cccc(F)c1)O2 33.9%, CO[C@@H]1CN(C)C(=O)c2ccc(NC(=O)C3CC3)cc2OC[C@H](C)N(C(=O)c2ccncc2)C[C@H]1C -25.4%, Cc1cccc(-c2ccc([C@@H]3[C@H]4CN(C(=O)c5ccc6c(c5)OCO6)CCCCN4[C@H]3CO)cc2)c1 -47.3%, O=C(c1cccnc1)N1CCC(Oc2ccc(C(=O)N3CCCC(O)C3)cc2)CC1 (centres undefined) -45.8%, COc1ccccc1CNC(=O)C[C@@H]1CC[C@@H]2[C@H](COc3ccc(NC(C)=O)cc3C(=O)N2C)O1 -8.02%, C[C@@H]1CCCCO[C@H](CN(C)Cc2ccc3c(c2)OCO3)[C@H](C)CN([C@H](C)CO)C(=O)c2cc(NC(=O)Nc3cccc4ccccc34)ccc2O1 53.9%
